Assay [1] can be described thus: blockers of polyQ-driven CASP3 activation – cell-based (AID 1583). As to conditions: polyglutamine-induced caspase-3 activation, cell assay; stronger effect = higher value;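 tested at 10 µM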.
A short description of assay [2]: yeast 75Q aggregation reduction – 75Q-TubU reporter (AID 1593). The following applies: Yeast 75Q polyglutamine aggregation reporter.
The nature of assay [3]: restoration of touch response, mutant HTT neurons – whole organism, C. elegans mechanosensory neurons, N-terminal huntingtin (AID 1599). The following applies: C. elegans polyQ-huntingtin mechanosensory neurons, stronger effect = higher value.
Assay [4] is described as follows: blockers of cytochrome c efflux from mitochondria – biochemical, purified mitochondria (AID 1603).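 Also: mouse liver mitochondria challenged with calcium chloride; signal normalized to the plate average as 100%.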 The following applies: stronger effect = lower value.
Assay [5] can be described thus: polyglutamine aggregate formation blockers (AID 1604). As to conditions: polyglutamine-induced protein aggregation inhibition assay; stronger effect = higher value; tested at 2.5 µM.
The nature of assay [6]: glutamate transport activators, MN-1 cells, MN-1 cell line (AID 1612).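 Also: tested at 1 µM final; 0% = mean of DMSO vehicle wells on each plate; positive means more glutamate uptake than control and negative means less.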 As to conditions: MN-1 motor neuron cells, stronger effect = higher value.
A short description of assay [7]: GFP-Q80 aggregate reduction, neuronal-like cells, cell-based, NGF-treated PC12, GFPQ80 (AID 1614).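 Also: lower means fewer inclusions and 0 means no inclusions at all.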 The following applies: PC12 NGF-treated GFP-polyQ80 inclusion reduction.
The nature of assay [8]: 75Q-TubH aggregate inhibition, S. cerevisiae, yeast (AID 1616). The following applies: S. cerevisiae 75Q-TubH polyglutamine aggregation suppression; stronger effect = higher value.
Assay [9] in a line: compounds altering circadian rhythm period length – cell-based, LOPAC library, luminescence reporter (AID 2774; call rule not given here;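 also: values are relative to mean of DMSO wells on each plate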). As to conditions: circadian reporter cells, at 7 µM, actives lie on both sides.
Assay [10] concerns Hepatitis C virus NS3 helicase. Nature of the assay: blockers of NS3h binding to ssDNA – biochemical, fluorescence polarization, LOPAC1280 library, primary screen (AID 687035; in the data active = inhibition above about 37%). As to conditions: Purified HCV NS3 helicase, Cy5-dT15 ssDNA binding fluorescence polarization; stronger effect = higher value; concentration not given here. (Fluorescence polarisation rises when a labelled molecule tumbles more slowly, as on binding a larger partner.)

A short description of assay [11]: compounds altering Cy5-DNA-NS3h complex signal – biochemical, LOPAC1280, artefact control for HCV NS3 helicase inhibitor project (AID 687037; call rule not given here). As to conditions: Cy5-DNA-NS3h complex fluorescence interference counterscreen.
The target of assay [12] is 6-phosphogluconate dehydrogenase, decarboxylating (Homo sapiens) (UniProt P52209). Nature of the assay: inhibition of human phosphogluconate dehydrogenase – biochemical, recombinant enzyme, NADPH absorbance, primary screen (AID 1159550;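 active = at least 20% inhibition of 6-phosphogluconate dehydrogenase activity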). The following applies: recombinant 6PGD, NADPH absorbance 341 nm; at 10 µM; stronger effect = higher value.
The subject of assay [13] is Aerobactin synthetase IucA (Klebsiella pneumoniae). The assay is described as follows: inhibition of K. pneumoniae IucA enzyme – biochemical, Tocris library, absorbance (AID 1345561; call rule not given here;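 also: 100% = enzyme without compound and 0% = no enzyme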). The following applies: purified IucA enzyme assay, absorbance (OD) read-out; stronger effect = lower value;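 tested at 8 µM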.
Assay [14] in a line: viability loss with induced miR-34 in A549 – imaging, A549 dox-inducible miR-34, nuclei and caspase counts, primary screen (AID 1347080;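 active = compounds whose cell count with miR-34 switched on is under 0.7 times the count with it off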). As to conditions: A549 miR-34 inducible, Hoechst nuclei count, 48 h.
Assay [15] in a line: blockers of cellular phospholipid synthesis – cell-based, LOPAC library, screen 4, primary screen (AID 1347384; call rule not given here). The following applies: animal cells, phospholipid biosynthesis inhibition screen; at 10 µM.
Assay [16] in a line: galactose survival enhancers in mitochondrial complex I cybrids – cell-based, galactose medium, ATP luminescence, primary screen (AID 1645843;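 active = z-score of at least 1.8 in each of two replicates, scored against plate mean and spread of sample wells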;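 also: positive z means more ATP and so rescue of galactose-driven cybrid death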). As to conditions: complex I mutant cybrid cells, 72 h, stronger effect = higher value.
Assay [17] can be described thus: viability loss in pontine glioma line – cell-based, SU-DIPG-XVII, MIPE5.0, CellTiter-Glo, qHTS, dose response (AID 1347060).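 As to AC50: cells exposed to compound for 48 hours before viability readout.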 As to conditions: CellTiter-Glo ATP luminescence. (ATP-based viability assays read luminescence as a measure of living cells.)
A short description of assay [18]: viability loss in pontine glioma line – cell-based, JHH-DIPG-1, MIPE4.0, CellTiter-Glo, qHTS, dose response (AID 1347062; cut-off not given, nearly all actives have AC50 up to about 27 µM;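 as to AC50: cells exposed to compound for two days before readout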). The following applies: JHH-DIPG-1 viability, CellTiter-Glo ATP luminescence.
A short description of assay [19]: viability loss in pontine glioma line – cell-based, SU-DIPG-IV, MIPE4.0, CellTiter-Glo, qHTS, dose response (AID 1347063; cut-off not given, nearly all actives have AC50 up to about 30 µM;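 also: compound exposure lasted 48 hours before the viability readout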). As to conditions: CellTiter-Glo ATP luminescence.
The nature of assay [20]: viability loss in pontine glioma line – cell-based, SU-DIPG-XIII, MIPE5.0, CellTiter-Glo, qHTS, dose response (AID 1347064; cut-off not given, nearly all actives have AC50 up to about 23 µM;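 as to AC50: cells exposed to compound for 48 hours before the viability read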). As to conditions: CellTiter-Glo ATP luminescence.
Assay [21] can be described thus: viability loss in pontine glioma line – cell-based, SU-DIPG-XXV, MIPE5.0, CellTiter-Glo, qHTS, dose response (AID 1347065).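 Also: cells exposed to compound for 48 hours before ATP readout.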 As to conditions: CellTiter-Glo ATP luminescence.
A short description of assay [22]: JHH-DIPG-1 glioma cell viability, MIPE5.0 library, CellTiter-Glo luminescence, qHTS (AID 1347067).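 Also: cells exposed to compound for 48 hours before readout.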 The following applies: JHH-DIPG-1 glioma viability, CellTiter-Glo ATP luminescence.
Assay [23] in a line: growth inhibition of DIPG cells – cell-based, MIPE5.0 library, qHTS (AID 1347068; cut-off not given, nearly all actives have IC50 up to about 30 µM;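 as to IC50: cells exposed to compound for 48 hours before viability readout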). The following applies: SU-DIPG-XXV viability. (In general: qHTS replaces the single test concentration by a dilution series.)
The target of assay [24] is Mitogen-activated protein kinase 7 (Homo sapiens) (UniProt Q13164). Nature of the assay: Gal4-ERK5 driven luciferase induction – cell-based, HTS, primary screen (AID 1508626;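 active = luciferase signal above three times the same-plate solvent-only control wells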;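 also: luciferase driven by Gal4-ERK5 fusion binding five Gal4 sites before minimal TATA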). The following applies: HeLa Gal4-ERK5 transactivation, 18 h, at 5 µM, stronger effect = higher value.
Assay [25] can be described thus: viability loss in pontine glioma line – cell-based, SU-DIPG-XIII, MIPE4.0, CellTiter-Glo, qHTS, dose response (AID 1347061; cut-off not given, nearly all actives have AC50 up to about 37 µM;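 also: cells exposed to compound for 48 hours before readout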). The following applies: CellTiter-Glo ATP luminescence.
Assay [26] can be described thus: growth inhibition of DIPG cells – cell-based, MIPE4.0 library, CellTiter-Glo luminescence, qHTS (AID 1347066; cut-off not given, nearly all actives have AC50 up to about 30 µM;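 also: cells exposed to compound for 48 hours before readout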). As to conditions: SU-DIPG-VI viability, CellTiter-Glo ATP luminescence.
Assay [27] can be described thus: compounds altering HSF1 focus formation in cells – imaging, Selleck Cancer Library (AID 1347162; in the data active = plate-normalised HSF1 focus index below about 0.46). The following applies: human cells, HSF1 nuclear foci imaging, at 10 µM; SSMD: measured here: HSF1 foci SSMD mean; cell count: measured here: cell number; plate-normalised HSF1 focus index: stronger effect = lower value.
The nature of assay [28]: P. berghei load reduction in hepatocytes – cell-based, HepG2, luciferase luminescence, HepG2 viability, primary screen (AID 624349; in the data active = parasite load remaining mostly below about 12%, no sharp cut-off; inactive = mostly above about 10%;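 also: 100% = mean of DMSO negative control wells on the same plate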). The following applies: P. berghei liver stage in HepG2, luciferase luminescence, concentration not given here; parasite load remaining: stronger effect = lower value; viability: measured here: HepG2 viability without parasites.
The target of assay [29] is NAD(+) hydrolase SARM1 (Homo sapiens) (UniProt Q6SZW1). The assay is described as follows: blocking NAD cleavage by SARM1 SAM-TIR – cell lysate, NAD-Glo luminescence (AID 1508614;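 active = compound whose remaining NAD level is above about 45 nM, limit read from the data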;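 also: higher remaining NAD means stronger inhibition of SARM1 NADase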). The following applies: SAM-TIR HEK293T lysate NADase, at 1 µM, stronger effect = higher value.
The target of assay [30] is ATP-dependent translocase ABCB1 (Homo sapiens) (UniProt P08183). Nature of the assay: P-glycoprotein substrate transport blockade – cell-based (AID 377; in the data active = fluorescence slope change above about 50%). As to conditions: MDR1-expressing cells, fluorescent substrate accumulation slope; stronger effect = higher value; concentration not given here.
Assay [31] in a line: compounds altering viability of human ES cells (AID 493140; call rule not given here;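 also: cells exposed to compounds for four days before counting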). As to conditions: human embryonic stem cell survival screen; stronger effect = higher value.
Assay [32] is described as follows: MELAS cybrid and Rieske KO viability enhancers – cell-based, MELAS cybrids, Rieske KO mouse fibroblasts, CellTiter-Glo, primary screen (AID 1508586;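 active = mean z-score across replicates of 1.96 or higher in either the MELAS or the Rieske mutant cell line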;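 also: z relative to plate mean and SD of compound and empty wells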). As to conditions: low glucose.
The mark [33] stands for this setting: stronger effect = lower value, cell number ratio, induced over uninduced.
Where [34] appears, read: measured here: relative caspase fold change +Dox/-Dox.
Setting [35] is: measured here: total cells with miR-34 induction, stronger effect = lower value.
Setting [36] is: measured here: total cells without miR-34 induction.

The structures appear in SMILES notation. “And” between values parts separate entries of the source, which are not always exact repeats. Equal values may be shown once. Results filed as inconclusive are left out. For some assays here: Potency and affinity values are given separately. More than one record can exist for a structure, and the calls need not agree. The source made the active and inactive calls. Unless noted, the limit is not given here; nearly all actives have AC50 up to about 26 µM.

This is an account of results in PubChem BioAssay.

By inhibition is commonly meant the change of the read-out against control, counted positive when it falls. Broadly, the remaining activity is the signal under treatment as a percentage of the control signal. The AC50 is the midpoint of the concentration-response curve, whichever way the signal moves. A word on the IC50: it is the concentration at which inhibition is half-maximal. By viability is commonly meant a read-out of living cells in per cent, often relative to untreated cells.

Sequence of Mitogen-activated protein kinase 7 (Homo sapiens) (Q13164 whole entry, looked up, the tested form may be a part): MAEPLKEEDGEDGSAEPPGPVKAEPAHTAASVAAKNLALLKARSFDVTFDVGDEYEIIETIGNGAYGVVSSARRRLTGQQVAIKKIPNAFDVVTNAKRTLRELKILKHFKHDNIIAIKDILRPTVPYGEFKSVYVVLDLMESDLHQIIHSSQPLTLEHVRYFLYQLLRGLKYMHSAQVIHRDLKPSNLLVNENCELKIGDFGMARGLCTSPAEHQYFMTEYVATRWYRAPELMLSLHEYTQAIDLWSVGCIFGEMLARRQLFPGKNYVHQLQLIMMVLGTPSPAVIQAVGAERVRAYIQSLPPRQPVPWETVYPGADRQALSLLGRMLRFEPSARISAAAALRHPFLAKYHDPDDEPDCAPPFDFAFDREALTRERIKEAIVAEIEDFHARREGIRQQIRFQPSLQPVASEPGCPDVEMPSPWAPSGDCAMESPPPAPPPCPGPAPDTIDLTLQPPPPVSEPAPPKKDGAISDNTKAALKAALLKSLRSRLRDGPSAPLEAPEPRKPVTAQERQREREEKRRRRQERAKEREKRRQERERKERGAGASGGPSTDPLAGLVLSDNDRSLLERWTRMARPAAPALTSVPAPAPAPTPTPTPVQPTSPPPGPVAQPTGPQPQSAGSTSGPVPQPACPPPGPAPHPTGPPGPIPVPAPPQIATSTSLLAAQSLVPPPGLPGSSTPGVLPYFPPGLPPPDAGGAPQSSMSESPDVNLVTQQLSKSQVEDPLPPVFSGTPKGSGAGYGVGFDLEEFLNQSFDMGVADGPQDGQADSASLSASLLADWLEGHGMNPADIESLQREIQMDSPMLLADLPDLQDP
Sequence of 6-phosphogluconate dehydrogenase, decarboxylating (Homo sapiens) (P52209 whole entry, looked up): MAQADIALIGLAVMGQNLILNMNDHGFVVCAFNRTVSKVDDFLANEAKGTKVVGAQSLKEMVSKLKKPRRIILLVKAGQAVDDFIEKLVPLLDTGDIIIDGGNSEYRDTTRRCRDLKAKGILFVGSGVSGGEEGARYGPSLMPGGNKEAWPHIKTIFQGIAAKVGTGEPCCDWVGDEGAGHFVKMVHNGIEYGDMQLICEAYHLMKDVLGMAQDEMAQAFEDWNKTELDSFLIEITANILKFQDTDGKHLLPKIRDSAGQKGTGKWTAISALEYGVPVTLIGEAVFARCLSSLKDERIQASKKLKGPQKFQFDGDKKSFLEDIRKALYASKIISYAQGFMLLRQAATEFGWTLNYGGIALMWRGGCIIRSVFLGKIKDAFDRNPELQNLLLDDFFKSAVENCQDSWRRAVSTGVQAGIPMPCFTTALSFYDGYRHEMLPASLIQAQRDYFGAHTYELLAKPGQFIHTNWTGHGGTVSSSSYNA
Sequence of NAD(+) hydrolase SARM1 (Homo sapiens) (Q6SZW1 whole entry, looked up): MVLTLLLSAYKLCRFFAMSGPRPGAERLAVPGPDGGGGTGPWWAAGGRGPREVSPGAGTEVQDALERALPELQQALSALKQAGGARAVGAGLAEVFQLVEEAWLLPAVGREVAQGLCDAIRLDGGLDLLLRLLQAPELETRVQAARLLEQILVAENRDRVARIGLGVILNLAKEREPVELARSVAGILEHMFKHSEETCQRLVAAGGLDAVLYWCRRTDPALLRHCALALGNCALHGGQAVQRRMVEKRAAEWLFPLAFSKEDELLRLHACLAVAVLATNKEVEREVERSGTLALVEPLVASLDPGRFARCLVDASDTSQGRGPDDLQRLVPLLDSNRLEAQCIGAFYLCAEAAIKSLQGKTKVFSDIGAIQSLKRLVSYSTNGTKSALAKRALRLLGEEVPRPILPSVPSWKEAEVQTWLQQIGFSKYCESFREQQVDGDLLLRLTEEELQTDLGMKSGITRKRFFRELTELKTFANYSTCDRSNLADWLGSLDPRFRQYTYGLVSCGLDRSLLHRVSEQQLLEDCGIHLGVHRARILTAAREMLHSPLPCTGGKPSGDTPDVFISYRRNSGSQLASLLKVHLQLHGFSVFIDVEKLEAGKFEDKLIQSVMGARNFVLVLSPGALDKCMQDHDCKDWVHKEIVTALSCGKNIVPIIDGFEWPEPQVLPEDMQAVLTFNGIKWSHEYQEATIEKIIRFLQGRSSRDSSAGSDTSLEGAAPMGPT
Sequence of ATP-dependent translocase ABCB1 (Homo sapiens) (P08183 whole entry, looked up): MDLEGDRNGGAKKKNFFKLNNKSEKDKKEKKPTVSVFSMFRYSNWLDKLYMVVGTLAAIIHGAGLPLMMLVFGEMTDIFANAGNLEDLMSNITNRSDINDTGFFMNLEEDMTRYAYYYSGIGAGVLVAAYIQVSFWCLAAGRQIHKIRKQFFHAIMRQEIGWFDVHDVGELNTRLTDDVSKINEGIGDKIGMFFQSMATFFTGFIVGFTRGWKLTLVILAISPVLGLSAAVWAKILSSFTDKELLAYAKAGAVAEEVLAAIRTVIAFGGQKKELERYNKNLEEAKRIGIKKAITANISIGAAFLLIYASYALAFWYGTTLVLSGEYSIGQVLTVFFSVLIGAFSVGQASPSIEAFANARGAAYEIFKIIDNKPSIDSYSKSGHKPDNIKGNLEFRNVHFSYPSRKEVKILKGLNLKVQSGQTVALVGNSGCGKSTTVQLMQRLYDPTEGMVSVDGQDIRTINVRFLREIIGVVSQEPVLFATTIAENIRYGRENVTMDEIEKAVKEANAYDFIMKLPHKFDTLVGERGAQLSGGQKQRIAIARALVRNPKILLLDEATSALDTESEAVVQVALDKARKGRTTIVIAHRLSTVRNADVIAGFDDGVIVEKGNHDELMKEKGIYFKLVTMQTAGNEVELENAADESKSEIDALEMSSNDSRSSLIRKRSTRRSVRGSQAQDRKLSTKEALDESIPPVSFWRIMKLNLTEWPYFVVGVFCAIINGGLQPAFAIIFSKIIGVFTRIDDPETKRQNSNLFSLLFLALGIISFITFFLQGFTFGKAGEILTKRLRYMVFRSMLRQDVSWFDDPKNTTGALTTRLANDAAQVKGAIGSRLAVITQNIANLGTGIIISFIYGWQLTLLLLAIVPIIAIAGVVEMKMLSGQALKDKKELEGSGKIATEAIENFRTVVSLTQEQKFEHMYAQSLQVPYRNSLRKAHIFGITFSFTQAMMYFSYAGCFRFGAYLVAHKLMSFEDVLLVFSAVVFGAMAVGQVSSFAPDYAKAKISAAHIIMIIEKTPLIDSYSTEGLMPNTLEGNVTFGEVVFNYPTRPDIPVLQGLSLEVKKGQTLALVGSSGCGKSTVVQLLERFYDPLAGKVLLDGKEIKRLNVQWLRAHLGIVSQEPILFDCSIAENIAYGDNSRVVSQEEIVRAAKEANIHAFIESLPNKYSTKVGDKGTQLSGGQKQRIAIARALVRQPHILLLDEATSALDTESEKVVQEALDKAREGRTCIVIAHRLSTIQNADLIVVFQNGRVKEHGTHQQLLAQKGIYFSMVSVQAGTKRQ

Regarding `O=C(O)C1=CCNCC1`, the figures for the inhibition in assay [1], in [10] and in [12] were 3.63%, -3% (inactive) and 13% (inactive), respectively. Also, the score in [2] came out at 1.62. This molecule returned a rescue above control in assay [3] of -1.41. In assay [4], the cytochrome c release ratio stood at 1.01. This molecule had an inhibition of aggregation in assay [5] of 45.5%. Further, the glutamate uptake change in assay [6] worked out at 8.29%. Besides, the inclusion score in assay [7] amounted to 2. In assay [8], this molecule displayed an aggregation suppression score of 1.29. The period change in assay [9] was 0.375 h (inactive). The fluorescence ratio (interference) in assay [11] was 1 (inactive). Moreover, the remaining activity in [13] is 102% (inactive). For the same molecule, the fold change in [14] (setting [33]) is 1 (inactive) and 0.973 (inactive); in assay [14] (setting [34]), 1.35 and 1.1. For the same molecule, the cell count is 9950 and 8720 in [14] (setting [35]); 9930 and 8960 in assay [14] (setting [36]). In addition, the molecule was called inactive in [15]. For the same molecule, in [16], the z-score is 0.645 (inactive) and -0.22 (inactive).
Take `COc1cc([C@@H]2c3cc4c(cc3[C@H](O)[C@H]3COC(=O)[C@@H]23)OCO4)cc(OC)c1OC`: the inhibition in [12] was 1.7% (inactive). The AC50 in assay [17] was 525 nM (active); in [18] it was 235 nM (active); in assay [19], 37.2 nM (active); in [20], 2630 nM (active); in assay [21], 742 nM (active); in [22] it was 1050 nM (active). The IC50 in [23] is 934 nM (active). The luciferase signal in [24] was 76 AU (inactive).
As for `COC1=C(OC)C(=O)C(C/C=C(\C)CC/C=C(\C)CC/C=C(\C)CC/C=C(\C)CC/C=C(\C)CC/C=C(\C)CC/C=C(\C)CC/C=C(\C)CC/C=C(\C)CCC=C(C)C)=C(C)C1=O`, the inhibition in assay [12] was -47.9% (inactive). Also, the call in assay [25], in [18] and in assay [26] was inactive. In assay [27], the SSMD was found to be 2.18. The cell count in [27] is 7460. Moreover, the plate-normalised HSF1 focus index in [27] is 1.08 (inactive).
Consider `CCC(=O)NCC[C@@H]1CCc2ccc3c(c21)CCO3`, for which the parasite load remaining in assay [28] is 159% (inactive) and -0.665% (active). Besides, the viability in assay [28] is 88.5% and 95.2%. The inhibition in assay [12] is 11.8% (inactive). Further, the molecule was classed as inactive in assay [17], in assay [25], in [18], in assay [19], in assay [20] and in assay [21]. Also, the call in assay [26], in assay [22] and in assay [23] was inactive. Besides, the fold change in assay [14] (setting [33]) is 0.882 (inactive); in [14] (setting [34]) it was 7.18. For the same molecule, the cell count in [14] (setting [35]) was 11800; in [14] (setting [36]) it was 13400. In addition, the remaining NAD in assay [29] is 10 nM (inactive). Besides, the luciferase signal in assay [24] was 72 AU (inactive).
For `C[C@H]1O[C@@H](O[C@H]2[C@@H](O)C[C@H](O[C@H]3[C@@H](O)C[C@H](O[C@H]4CC[C@@]5(C)[C@H](CC[C@@H]6[C@@H]5C[C@@H](O)[C@]5(C)[C@@H](C7=CC(=O)OC7)CC[C@]65O)C4)O[C@@H]3C)O[C@@H]2C)C[C@H](O)[C@@H]1O`, the fluorescence slope change in [30] is 24.1% (inactive). Moreover, in assay [31], the survival was 0.667 (inactive). Besides, the parasite load remaining in assay [28] was -10.5% (inactive) and 8.38% (inactive). The viability in [28] is 46.2% and 21%. In addition, the inhibition in assay [12] was -1.7% (inactive). In addition, the AC50 in assay [17] is 166 nM (active); in assay [25] it was 95.9 nM (active); in assay [18], 30.3 nM (active); in [19], 241 nM (active); in assay [20], 132 nM (active); in assay [21] it was 166 nM (active). Moreover, the AC50 in assay [26] is 95.9 nM (active); in [22], 66.1 nM (active). In addition, the fold change is 0.979 (inactive) in assay [14] (setting [33]) and 2.27 in [14] (setting [34]). Moreover, the cell count turned out to be 512 in assay [14] (setting [35]) and 523 in assay [14] (setting [36]). The z-score in [32] (MELAS cybrid survival, CellTiter-Glo 48 h, stronger effect = higher value) was -1.21 (inactive); in [32] (Rieske KO mouse fibroblast survival, CellTiter-Glo 72 h), 0.0199. Moreover, the remaining NAD in [29] was 10 nM (inactive). In addition, in assay [24], the luciferase signal is 24 AU (inactive).
